# Data as given in PubChem BioAssay (NCI).
# The panel holds about 79,000 compounds, 15% with a hit somewhere; the sample as a whole holds those more often. Unmarked numbers belong to inactive results. Activity calls are given as the source filed them. Rule as the data show it: active = growth inhibition above about 70%; inactive = the rest.
# Key:
# [1] = NCI Yeast Anticancer Drug Screen. Data for the rad52 strain (AID 147);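 also: 0% = growth of vehicle-treated control cultures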; conditions: S. cerevisiae rad52 mutant growth inhibition, stronger effect = higher value
# How it was run: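 Here a repair-compromised yeast strain receives each compound; its growth is then quantified and normalised to vehicle-only controls.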
# [2] = NCI Yeast Anticancer Drug Screen. Data for the wt1 strain (AID 149);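 also: 0% = growth of vehicle-treated wt1 cultures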; conditions: S. cerevisiae wt1 strain (SPY 50644) growth inhibition, stronger effect = higher value
# How it was run: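 Readout: yeast growth inhibition, normalised to vehicle controls, in the wt1 strain exposed to test compounds.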
# [3] = NCI Yeast Anticancer Drug Screen. Data for the rad50EPP+ strain (AID 151);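 also: 0% = growth of vehicle-treated control cultures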; conditions: S. cerevisiae rad50 mutant strain, stronger effect = higher value
# How it was run: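 Read-out is yeast growth inhibition relative to vehicle; cells used were the rad50EPP+ strain.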
# [4] = NCI Yeast Anticancer Drug Screen. Data for the mgt1 strain (AID 153); conditions: S. cerevisiae mgt1 mutant growth inhibition, stronger effect = higher value
# How it was run: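 Measured: inhibition of mgt1 yeast growth by compound, normalized to vehicle-treated cultures.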
# [5] = NCI Yeast Anticancer Drug Screen. Data for the rad50 strain (AID 155);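 also: 0% = growth of vehicle-only cultures of the same strain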; conditions: S. cerevisiae rad50 strain growth inhibition, stronger effect = higher value
# How it was run: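 Compounds were tested on a yeast strain with an engineered DNA damage repair alteration; the reported value is growth inhibition normalised to vehicle treatment.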
# [6] = NCI Yeast Anticancer Drug Screen. Data for the mec2-1 strain (AID 157); conditions: S. cerevisiae mec2-1 strain, stronger effect = higher value
# How it was run: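 Using mec2-1 yeast: add compound, measure growth, express inhibition versus vehicle-treated cultures.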
# [7] = NCI Yeast Anticancer Drug Screen. Data for the rad14 strain (AID 159);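 also: 0% = growth of vehicle-treated control cultures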; conditions: S. cerevisiae rad14 strain growth inhibition, stronger effect = higher value
# How it was run: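 Compound-treated yeast with a defined DNA-repair lesion; growth inhibition normalised to vehicle-treated cultures.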
# [8] = NCI Yeast Anticancer Drug Screen. Data for the sgs1 mgt1 strain (AID 161);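 also: 0% = growth of cultures given vehicle only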; conditions: S. cerevisiae sgs1 mgt1 strain, stronger effect = higher value
# How it was run: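 Yeast cells carrying a defined DNA-repair defect were exposed to test compounds. Growth inhibition was measured relative to vehicle-treated controls.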
# [9] = NCI Yeast Anticancer Drug Screen. Data for the CLN2oe strain (AID 163);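 also: 0% = growth of vehicle-only control cultures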; conditions: S. cerevisiae CLN2oe strain, stronger effect = higher value
# How it was run: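 Whole-cell yeast growth assay. A strain engineered for altered cell-cycle control received compound, and inhibition relative to vehicle-treated cultures was recorded.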
# [10] = NCI Yeast Anticancer Drug Screen. Data for the cln2 rad14 strain (AID 165);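 also: 0% = growth equal to vehicle treated cultures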; conditions: S. cerevisiae cln2 rad14 strain, stronger effect = higher value
# How it was run: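 Yeast strain cln2 rad14, bearing defects in cell cycle control and DNA repair, serves as the test system; values reflect growth inhibition compared with vehicle.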
# [11] = NCI Yeast Anticancer Drug Screen. Data for the bub3 strain (AID 167); conditions: S. cerevisiae bub3 mutant strain, stronger effect = higher value
# How it was run: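 Growth of a checkpoint-deficient yeast mutant is measured after compound exposure. Values represent inhibition relative to vehicle.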
# [12] = NCI Yeast Anticancer Drug Screen. Data for the wt2 strain (AID 169);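 also: 0% = growth of vehicle-treated yeast cultures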; conditions: S. cerevisiae wt2 strain growth inhibition, stronger effect = higher value
# How it was run: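 Treated yeast vs. vehicle-treated yeast: growth inhibition determined.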
# [13] = NCI Yeast Anticancer Drug Screen. Data for the mlh1 strain (AID 171);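 also: 0% = growth of vehicle-treated control cultures of the same strain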; conditions: S. cerevisiae mlh1 strain growth inhibition, stronger effect = higher value
# How it was run: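 A yeast strain with a defined genetic lesion serves as the test organism. Cultures receive compound or vehicle, and growth is measured.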
# [14] = NCI Yeast Anticancer Drug Screen. Data for the sgs1 strain (AID 173);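 also: 0% = growth of vehicle-only control cultures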; conditions: S. cerevisiae sgs1 mutant, stronger effect = higher value
# How it was run: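 A genetically defined yeast mutant is incubated with the test compound, and its growth is compared to that of the same strain given vehicle.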
# [15] = NCI Yeast Anticancer Drug Screen. Data for the mlh1 rad18 strain (AID 175); conditions: S. cerevisiae mlh1 rad18 strain growth inhibition, stronger effect = higher value
# How it was run: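 Steps: expose repair-defective yeast to compound; measure growth; express inhibition against vehicle-treated controls.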
# [16] = NCI Yeast Anticancer Drug Screen. Data for the rad18 strain (AID 177); conditions: S. cerevisiae rad18 mutant growth inhibition, stronger effect = higher value
# How it was run: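 Measured value is growth inhibition of a yeast strain bearing a DNA repair alteration, referenced to vehicle-treated cells.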
# [17] = at 5.0 µM (retest, dose inferred, filed as 0.5)
# [18] = at 50.0 µM (retest, dose inferred, filed as 5.0)
compound,measurement,setting,value
CCCCN(CCCC)C(=O)/C=C/c1ccccc1,growth inhibition,[1]; at 1.2 µM,-12%
same,growth inhibition,[1]; at 3.7 µM,-9%
same,growth inhibition,[1]; at 11.0 µM,-11%
same,growth inhibition,[1]; at 33.0 µM,18%
same,growth inhibition,[1]; at 100.0 µM,93% (active)
same,growth inhibition,[2]; at 1.2 µM,0%
same,growth inhibition,[2]; at 3.7 µM,3%
same,growth inhibition,[2]; at 11.0 µM,11%
same,growth inhibition,[2]; at 33.0 µM,10%
same,growth inhibition,[2]; at 100.0 µM,82% (active)
same,growth inhibition,[3]; at 1.2 µM,-7%
same,growth inhibition,[3]; at 3.7 µM,-20%
same,growth inhibition,[3]; at 11.0 µM,-2%
same,growth inhibition,[3]; at 33.0 µM,14%
same,growth inhibition,[3]; at 100.0 µM,33%
same,growth inhibition,[4]; at 1.2 µM,-4%
same,growth inhibition,[4]; at 3.7 µM,-9%
same,growth inhibition,[4]; at 11.0 µM,-5%
same,growth inhibition,[4]; at 33.0 µM,-1%
same,growth inhibition,[4]; at 100.0 µM,48%
same,growth inhibition,[5]; at 1.2 µM,-15%
same,growth inhibition,[5]; at 3.7 µM,-12%
same,growth inhibition,[5]; [17],5%
same,growth inhibition,[5]; at 11.0 µM,-10%
same,growth inhibition,[5]; at 33.0 µM,15%
same,growth inhibition,[5]; [18],84% (active)
same,growth inhibition,[5]; at 50.0 µM,93.3% (active)
same,growth inhibition,[5]; at 100.0 µM,89% (active)
same,growth inhibition,[6]; at 1.2 µM,-5%
same,growth inhibition,[6]; at 3.7 µM,-5%
same,growth inhibition,[6]; [17],-1%
same,growth inhibition,[6]; at 11.0 µM,-6%
same,growth inhibition,[6]; at 33.0 µM,-4%
same,growth inhibition,[6]; [18],85% (active)
same,growth inhibition,[6]; at 50.0 µM,92.2% (active)
same,growth inhibition,[6]; at 100.0 µM,79% (active)
same,growth inhibition,[7]; at 1.2 µM,-1%
same,growth inhibition,[7]; at 3.7 µM,-9%
same,growth inhibition,[7]; at 11.0 µM,-3%
same,growth inhibition,[7]; at 33.0 µM,23%
same,growth inhibition,[7]; at 100.0 µM,65%
same,growth inhibition,[8]; [17],4%
same,growth inhibition,[8]; [18],92% (active)
same,growth inhibition,[8]; at 50.0 µM,92.2% (active)
same,growth inhibition,[9]; at 1.2 µM,-9%
same,growth inhibition,[9]; at 3.7 µM,-6%
same,growth inhibition,[9]; at 11.0 µM,-23%
same,growth inhibition,[9]; at 33.0 µM,-9%
same,growth inhibition,[9]; at 100.0 µM,43%
same,growth inhibition,[10]; [17],7%
same,growth inhibition,[10]; [18],20%
same,growth inhibition,[10]; at 50.0 µM,68%
same,growth inhibition,[11]; at 1.2 µM,-2%
same,growth inhibition,[11]; at 3.7 µM,10%
same,growth inhibition,[11]; [17],18%
same,growth inhibition,[11]; at 11.0 µM,21%
same,growth inhibition,[11]; at 33.0 µM,33%
same,growth inhibition,[11]; [18],76% (active)
same,growth inhibition,[11]; at 50.0 µM,74.2% (active)
same,growth inhibition,[11]; at 100.0 µM,70% (active)
same,growth inhibition,[12]; at 1.2 µM,6%
same,growth inhibition,[12]; at 3.7 µM,-4%
same,growth inhibition,[12]; at 11.0 µM,12%
same,growth inhibition,[12]; at 33.0 µM,47%
same,growth inhibition,[12]; at 100.0 µM,97% (active)
same,growth inhibition,[13]; at 1.2 µM,-9%
same,growth inhibition,[13]; at 3.7 µM,-4%
same,growth inhibition,[13]; at 11.0 µM,-5%
same,growth inhibition,[13]; at 33.0 µM,18%
same,growth inhibition,[13]; at 100.0 µM,85% (active)
same,growth inhibition,[14]; at 1.2 µM,-17%
same,growth inhibition,[14]; at 3.7 µM,-6%
same,growth inhibition,[14]; at 11.0 µM,8%
same,growth inhibition,[14]; at 33.0 µM,33%
same,growth inhibition,[14]; at 100.0 µM,87% (active)
same,growth inhibition,[15]; [17],-3%
same,growth inhibition,[15]; [18],88% (active)
same,growth inhibition,[15]; at 50.0 µM,81.2% (active)
same,growth inhibition,[16]; at 1.2 µM,-6%
same,growth inhibition,[16]; at 3.7 µM,-9%
same,growth inhibition,[16]; at 11.0 µM,-3%
same,growth inhibition,[16]; at 33.0 µM,4%
same,growth inhibition,[16]; at 100.0 µM,61%
O=C1C=C(c2ccccc2)OC1(c1ccccc1)N1CCOCC1 (stereo not drawn),growth inhibition,[1]; at 1.2 µM,-1%
same,growth inhibition,[1]; at 3.7 µM,-1%
same,growth inhibition,[1]; at 11.0 µM,3%
same,growth inhibition,[1]; at 33.0 µM,16%
same,growth inhibition,[1]; at 100.0 µM,98% (active)
same,growth inhibition,[2]; at 1.2 µM,-1%
same,growth inhibition,[2]; at 3.7 µM,2%
same,growth inhibition,[2]; at 11.0 µM,-4%
same,growth inhibition,[2]; at 33.0 µM,-7%
same,growth inhibition,[2]; at 100.0 µM,98% (active)
same,growth inhibition,[3]; at 1.2 µM,3%
same,growth inhibition,[3]; at 3.7 µM,7%
same,growth inhibition,[3]; at 11.0 µM,7%
same,growth inhibition,[3]; at 33.0 µM,10%
same,growth inhibition,[3]; at 100.0 µM,17%
same,growth inhibition,[4]; at 1.2 µM,-5%
same,growth inhibition,[4]; at 3.7 µM,-6%
same,growth inhibition,[4]; at 11.0 µM,-4%
same,growth inhibition,[4]; at 33.0 µM,59%
same,growth inhibition,[4]; at 100.0 µM,98% (active)
same,growth inhibition,[5]; at 1.2 µM,1%
same,growth inhibition,[5]; at 3.7 µM,4%
same,growth inhibition,[5]; [17],-20%
same,growth inhibition,[5]; at 11.0 µM,1%
same,growth inhibition,[5]; at 33.0 µM,19%
same,growth inhibition,[5]; [18],69%
same,growth inhibition,[5]; at 50.0 µM,-0.2%
same,growth inhibition,[5]; at 100.0 µM,98% (active)
same,growth inhibition,[6]; at 1.2 µM,-1%
same,growth inhibition,[6]; at 3.7 µM,4%
same,growth inhibition,[6]; [17],-12%
same,growth inhibition,[6]; at 11.0 µM,3%
same,growth inhibition,[6]; at 33.0 µM,8%
same,growth inhibition,[6]; [18],0%
same,growth inhibition,[6]; at 50.0 µM,-5.95%
same,growth inhibition,[6]; at 100.0 µM,98% (active)
same,growth inhibition,[7]; at 1.2 µM,-2%
same,growth inhibition,[7]; at 3.7 µM,-1%
same,growth inhibition,[7]; at 11.0 µM,-1%
same,growth inhibition,[7]; at 33.0 µM,9%
same,growth inhibition,[7]; at 100.0 µM,98% (active)
same,growth inhibition,[8]; [17],-2%
same,growth inhibition,[8]; [18],90% (active)
same,growth inhibition,[8]; at 50.0 µM,55.7%
same,growth inhibition,[9]; at 1.2 µM,1%
same,growth inhibition,[9]; at 3.7 µM,-4%
same,growth inhibition,[9]; at 11.0 µM,6%
same,growth inhibition,[9]; at 33.0 µM,0%
same,growth inhibition,[9]; at 100.0 µM,97% (active)
same,growth inhibition,[10]; [17],2%
same,growth inhibition,[10]; [18],14%
same,growth inhibition,[10]; at 50.0 µM,19.9%
same,growth inhibition,[11]; at 1.2 µM,0%
same,growth inhibition,[11]; at 3.7 µM,-1%
same,growth inhibition,[11]; [17],-1%
same,growth inhibition,[11]; at 11.0 µM,4%
same,growth inhibition,[11]; at 33.0 µM,14%
same,growth inhibition,[11]; [18],44%
same,growth inhibition,[11]; at 50.0 µM,-27.7%
same,growth inhibition,[11]; at 100.0 µM,98% (active)
